The list is not random: actives were taken first. Their share in the collection is about 2%.
Abeta yeast res = A-beta toxicity reversal in yeast. yeast expressing A-beta42, growth rescue, OD600, 48 h; response scale: 0% DMSO, 100% iron-clioquinol control. Potency, µM (series often up to 46.1 µM), actives largely listed as activators. 410,000 compounds, 0.063% hits. AID 1347071; further: potency means the concentration at half of the fitted maximal effect; nearly all actives have a fitted effect of over 55% in size
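Yeast A-beta toxicity model in growth medium with pinned compounds, 48 h at 30 C; growth read as absorbance at 600 nm. Normalized to FeCl3/clioquinol equimolar mix (positive) and DMSO (negative).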
FUS suppressor = rescues growth of FUS-expressing yeast; S. cerevisiae FUS-expressing, growth rescue, OD600, 24 h; Potency, µM (doses to about 76.6 µM), usual class: activators; 390,000 compounds, 0.24% hits;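 further: potency means the concentration at half of the fitted maximal effect; plate controls were DMSO vehicle for no effect and reference control for full effect; nearly all actives have a fitted effect of over 55% in size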
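Compound concentration series was pinned onto galactose-induced FUS-expressing yeast seeded at OD 0.005. Plates sat 24hr at 30C; absorbance at 600 nm gave growth. DMSO served as background control.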
LDHA inh = blocks human lactate dehydrogenase A; activity change, % (values are at about 110 or 230 µM); AID 1347041; purified LDHA, NADH/diaphorase-resazurin fluorescence; active compounds read low; 480,000 compounds, 0.15% hits; P00338; in the data active means activity change below about -30%; inconclusive means mostly about -25% to -30%;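 further: plate controls were DMSO wells for no effect and wells without enzyme for full effect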
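LDH5 2 nM; NADH 0.06 mM, pyruvate 0.2 mM; 200 mM Tris pH 7.4, EDTA, Tween-20; 5 min RT. Detection: diaphorase 0.133 mg/mL + resazurin 37 µM, fluorescence ex540/em590 at 0 and 20 min; normalized to enzyme-free and DMSO wells.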
mIDH1 inhibitor = blocks human mutant IDH1 R132H enzyme | O75874 | IDH1-R132H enzyme, NADPH consumption, diaphorase/resazurin fluorescence | Potency, µM (doses to about 76.6 µM), for the others: at the top dose activity change, negative = inhibition, usual class: inhibitors | 390,000 compounds, 0.093% hits; further: potency means the concentration at half of the fitted maximal effect; on the % scale 0 is the no-effect control and ±100 the full control effect; nearly all actives have a fitted effect of over 65% in size
Target sequence (O75874 whole entry R132H, stated change not applied): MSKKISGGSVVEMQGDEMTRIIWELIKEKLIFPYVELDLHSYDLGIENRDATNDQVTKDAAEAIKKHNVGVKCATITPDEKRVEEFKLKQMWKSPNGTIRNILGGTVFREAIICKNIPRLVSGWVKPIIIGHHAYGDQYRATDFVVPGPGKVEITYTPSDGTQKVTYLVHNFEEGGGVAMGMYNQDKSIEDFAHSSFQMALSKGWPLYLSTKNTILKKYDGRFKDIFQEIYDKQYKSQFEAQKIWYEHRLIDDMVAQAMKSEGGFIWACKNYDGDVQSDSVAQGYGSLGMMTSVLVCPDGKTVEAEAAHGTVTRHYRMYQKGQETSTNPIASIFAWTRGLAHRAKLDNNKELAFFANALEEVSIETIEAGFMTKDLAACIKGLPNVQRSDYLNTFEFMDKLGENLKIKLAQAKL
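IDH1-R132H (0.5 ug/mL) preincubated 30 min with compound, then NADPH (0.016 mM) and alpha-KG (2 mM) added; 80 min at RT, pH 7.5. Remaining NADPH coupled via diaphorase/resazurin to fluorescence (540/590 nm); concentration-response curves normalized to no-enzyme control.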
aSyn rescue = alpha-synuclein toxicity inhibition in yeast. 370,000 compounds, 0.14% hits. Yeast expressing alpha-synuclein, growth rescue, BacTiter-Glo, 24 h. Potency, µM (top dose mostly 46.1 µM), for inactives: top-dose growth rescue (activation), actives largely listed as activators. AID 652106; further: potency means the concentration at half of the fitted maximal effect; % of control where 0% means no effect; nearly all actives have a fitted effect of over 65% in size
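Rescue of yeast growth: cells expressing toxic alpha-synuclein, induced in galactose at OD600 0.02, incubated with compound 24 h at 30 C. ATP luminescence quantified growth; inhibitors of toxicity appear as activators.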
TDP43 rescue = rescues yeast growth from TDP-43 toxicity; TDP-43 expressing yeast growth rescue, BacTiter-Glo, 24 h; Potency, µM (series often up to 46.1 µM), without a hit: top-dose growth rescue (activation), actives largely listed as activators; 410,000 compounds, 1.8% hits; further: potency means the concentration at half of the fitted maximal effect; % of control where 0% means no effect; nearly all actives have a fitted effect of over 50% in size
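Cell-based yeast growth screen: TDP-43 expression induced in galactose, inoculum OD600=0.02 after raffinose pregrowth to mid-log. Read-out BacTiter-Glo luminescence at 24 hr, 30 deg C; inhibition of toxicity seen as signal increase.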
* marks the source's active call; other numbers are inactive results; i = inactive; ? = inconclusive; . = not tested or not shown; [ ] = remark or other dose. Unless noted, the call rests on the fitted dose curve; in most records, active means well fitted curve in the direction sought with a large enough effect; inconclusive means small, poorly fitted or top-dose-only effect, or another doubt; inactive means no such curve, though single readings can be large; an effect the other way counts as inactive or inconclusive.

SMILES	Abeta yeast res	FUS suppressor	LDHA inh	mIDH1 inhibitor	aSyn rescue	TDP43 rescue
O=C(N/N=C/c1cccc([N+](=O)[O-])c1O)c1cccs1	i	.	13.2	10.5%	7.94µM*	27.5%
Cc1sc(NC(=O)C2CCC2)c(C#N)c1C	.	.	-7.8	.	.	.
O=C(Cc1ccc(-c2ccccc2)cc1)Nc1ccccn1	i	i	-1.8	4.3%	-6.5%	14.1µM*
CC(=O)Nc1ccc2[nH]cc(C(C(=O)O)N3CCN(c4cc(C)c5ccccc5n4)CC3)c2c1 (stereo not given)	.	.	1.2	.	.	.
COC(=O)C1=C(C)N(Cc2ccccc2)C(=S)N[C@H]1c1ccc(Br)cc1	i	?	2.3	11.8%	4.0%	15.8µM*
Cc1csc(NC(=O)c2cc3c(s2)CCCC3)n1	i	i	-4.3	20.2%	-37.0%	28.2µM*
O=S(=O)(c1ccc2c(c1)OCCO2)c1nc(-c2ccco2)oc1NCCCN1CCOCC1	.	.	4.0	.	.	.
COc1cccc(CNCc2ccco2)c1	.	.	-6.8	.	.	.
Cc1cc(C)c(C)c(S(=O)(=O)ON2C(=O)c3ccccc3C2=O)c1C	i	.	-2.6	14.8%	15.8%	5.62µM*
N/C(=N\OC(=O)c1ccccc1Cl)c1ccncc1	i	i	-1.9	7.3%	6.7%	25.1µM*
COc1ccc([N+](=O)[O-])cc1NC(=O)C(C)OC(=O)CC1CCCC1 (stereo not given)	i	?	1.6	-5.1%	-10.1%[1.84 µM]	20µM*
Cc1cccc(Nc2nc(NCc3ccco3)nc(N3CCOCC3)n2)c1	i	i	-9.2	-5.9%	12.6%	12.6µM*
O=C(COC(=O)/C=C/c1ccc(Cl)cc1)NC1CC1	i	i	-2.4	11.6%	-0.1%	35.5µM*
CC[n+]1c(C)ccc2ccccc21	.	.	8.3	.	.	.
NS(=O)(=O)c1ccc(N=Nc2ccc(O)c3ncccc23)cc1	i	i	10.8	10.5%	-22.5%	?
Cc1ccc(SCCC(=O)OCC(=O)c2cc(Cl)ccc2Cl)cc1	.	.	-0.7	.	.	.
COc1ccccc1N1CCN(C(=O)c2oc3ccc(Br)cc3c2C)CC1	i	i	-4.7	3.2%	3.7%	17.8µM*
Cc1ccc(-n2ncc3c(Nc4ccc5c(c4)OCCO5)ncnc32)cc1C	i	i	0.4	55.6%	.	16.2%
Cc1ccc(/C=C/C(=O)OC(C)C(=O)c2ccc(C)c(C)c2)o1 (stereo not given)	.	.	0.0	.	.	.
CC1(C(=O)NS(=O)(=O)c2ccccc2)CCN1C(=O)c1ccccc1CCc1ccccc1 (stereo not given)	i	i	-10.8	.	-5.3%	?
COc1ccc(Nc2nc(N3CCOCC3)c3cnn(C)c3n2)cc1	.	.	2.7	.	.	.
CCCCCCCCN1C(=O)[C@H](CC(=O)N2CCOCC2)C[C@@]2(C(=O)OC)CC(C)(C)CC=C12	i	12.6µM*	4.9	.	?	?
CC(C)Oc1cccc(C(=O)N/N=C/c2coc3ccccc3c2=O)c1	i	i	0.1	-10.8%	-3.0%	18.1%
CC(Oc1ccc2ccc(=O)oc2c1)C(=O)Nc1ccc(C(N)=O)cc1 (stereo not given)	.	.	1.4	.	.	.
CNC(=O)c1c(NC(=O)/C=C/c2ccccc2)sc2c1CCC2	i	i	2.8	12.3%	-29.9%	17.8µM*
SMILES	Abeta yeast res	FUS suppressor	LDHA inh	mIDH1 inhibitor	aSyn rescue	TDP43 rescue
CCCCCCCCCc1conc1C(=O)CP(=O)(OC)OC	i	i	0.2	.	-4.1%	35.5µM*
Cn1c(SCc2cccc([N+](=O)[O-])c2)nc2ccccc2c1=O	i	.	-6.6	9.1%	6.7%	-3.0%
Cc1ccc(CNC(=O)CO/N=C/c2ccc3c(c2)OCO3)cc1	i	i	-1.5	-3.3%	6.1%	20µM*
O=S1(=O)CCN(C2CCCCC2)c2c(F)nc(N3CCOCC3)c(F)c21	.	.	16.5	.	.	.
CCc1ccc(NS(=O)(=O)c2ccc(C)c(C(=O)N3CCOCC3)c2)cc1	i	i	-44.1*	-2.9%	-2.9%	5.6%
COc1ccc(C2=CC(c3c(F)cccc3Cl)n3nnnc3N2)cc1 (stereo not given)	.	.	1.6	.	.	.
CSc1ccc(Cl)c(C(=O)N2CCN(Cc3cc(=O)n4ccsc4n3)CC2)c1	.	.	-1.3	.	.	.
O=C(C1CC1)N1c2nc(-c3ccco3)nn2C2(CCCCC2)[C@@H]2CCCC[C@@H]21	.	.	11.0	.	.	.
COc1cccc(-c2nn(-c3ccc(C)cc3)cc2C(=O)N(C)CC(=O)Nc2cccc(F)c2)c1	i	.	0.9	2.5%	1.3%	22.4µM*
S=c1[nH]nc(Cc2sc(-c3ccccc3)nc2-c2ccccc2)o1	i	?	-5.9	-2.2%	-65.6%	12.6µM*
COc1ccc(NC(C)=O)cc1NC(=O)c1cc(-c2ccco2)nc2ccccc12	.	.	-1.8	.	.	.
COc1cc(/C=C2/SC(=S)NC2=O)ccc1OS(=O)(=O)c1ccc(C)cc1	i	i	-34.3*	?	-29.8%	0.0%
CC(=O)c1cccc(-c2ccnc3c2CC(C(=O)Nc2ccc(Cl)c(C(F)(F)F)c2)O3)c1 (stereo not given)	i	i	-4.7	.	22.6%	15.8µM*
Cc1ncoc1C(=O)N1CCCC(C(=O)c2ccc(Oc3ccccc3)cc2)C1 (stereo not given)	i	i	-9.2	-6.6%	-20.6%	-4.1%
O=C(/C=C/c1cn(-c2ccccc2)nc1-c1cccnc1)c1ccco1	i	i	-4.6	-10.9%	5.2%	12.6µM*
CCc1c(C)c2c(C)nn(-c3ccccc3)c2oc1=O	i	i	-0.6	-5.6%	6.6%	25.1µM*
C=CCn1c(COc2ccccc2)nc2ccccc21	20µM*	i	-0.9	-3.1%	13.6%	-10.8%[1.82 µM]
Cc1ccc(NC(=S)NCCc2ccccc2)cc1	.	.	0.0	.	.	.
COc1ccc(C(=O)/C(C#N)=C\c2ccc(OC(F)F)c(OC)c2)cc1	.	.	-24.9	.	.	.
CC(=O)Oc1ccc2c(C)c(CC(=O)NC3CCCCCC3)c(=O)oc2c1OC(C)=O	.	.	12.2	.	.	.
